Shown are actives, neighbours in structure and some others; about 5.4% of the full set was active somewhere.
Calb FLC: C. albicans growth inhibition with fluconazole, primary screen, CaCi-2 strain, Alamar Blue fluorescence | C. albicans CaCi-2 (fluconazole-resistant clinical isolate) + fluconazole, 48 h | growth inhibition, % (concentration not given with the values) | 300,000 tested, 0.57% active;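 active = growth inhibition above about 58% in most replicates, limit read from the data, passing the limit was not always enough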;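 note: all wells also contain fluconazole at 8 µg/ml as a sub-toxic cotreatment; 0% = median of DMSO wells and 100% = median of geldanamycin control wells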
ALR inh: inhibitors of human ALR sulfhydryl oxidase, primary screen, biochemical, H2O2 detection, HRP-luminol luminescence, single point | FAD-linked sulfhydryl oxidase ALR (Homo sapiens), P55789 | purified ALR, DTT oxidation | inhibition, % (no concentration beside the values) | 290,000 tested, 3.8% active | AID 485317, 2010;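 active = mean replicate inhibition above about 79%, with every replicate also reaching it, limit read from the data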
CSC inhib: cancer stem cell viability inhibitors, primary screen, luminescence | cancer stem cell-like cells viability | AID 2717, 2010 | 300,000 tested, 1.1% active | inhibition, % at 7.5 µM; in the data active = inhibition above about 75%; tested in HMLE shEcad cells
PP5 inh: PP5 phosphatase inhibitors, primary screen, biochemical, fluorescence; Serine/threonine-protein phosphatase 5 (Homo sapiens), P53041; purified PP5c, OMFP substrate fluorescence; inhibition, % at 6.7 µM; 320,000 tested, 0.18% active;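 active = inhibition above the campaign's mean inhibition across all tested compounds plus 3 SD, cut at about 9.5% in these data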;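 note: 0% = DMSO only and 100% = 100 µM cantharidin control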
Target sequence (P53041 whole entry, looked up): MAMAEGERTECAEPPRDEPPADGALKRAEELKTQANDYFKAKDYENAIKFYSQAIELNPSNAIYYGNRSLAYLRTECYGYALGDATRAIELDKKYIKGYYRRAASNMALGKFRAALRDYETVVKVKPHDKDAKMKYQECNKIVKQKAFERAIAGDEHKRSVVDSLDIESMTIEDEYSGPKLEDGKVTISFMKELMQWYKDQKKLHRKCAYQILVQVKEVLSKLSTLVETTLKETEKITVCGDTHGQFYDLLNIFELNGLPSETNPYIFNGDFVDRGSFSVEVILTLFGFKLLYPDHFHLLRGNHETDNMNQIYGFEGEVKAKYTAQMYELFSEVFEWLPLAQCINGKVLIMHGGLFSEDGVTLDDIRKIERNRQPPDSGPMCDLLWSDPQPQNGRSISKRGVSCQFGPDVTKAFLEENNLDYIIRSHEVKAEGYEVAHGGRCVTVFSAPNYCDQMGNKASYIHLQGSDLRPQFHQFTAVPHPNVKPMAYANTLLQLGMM
PP1 inh: PP1-alpha phosphatase inhibitors, primary screen, counter-screen for PP5 inhibitor project, biochemical, fluorescence, OMFP substrate, single point. inhibition, % at 6.7 µM. purified PP1alpha. 320,000 tested, 0.9% active. Serine/threonine-protein phosphatase PP1-alpha catalytic subunit (Homo sapiens), P62136. AID 2235, 2010;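 active = inhibition above the mean inhibition of all tested compounds plus 3 SD, computed separately for each screening campaign, cut at about 15% in these data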
* hit, by the source's call; ? = inconclusive; / = no result shown.

SMILES | Calb FLC | ALR inh | CSC inhib | PP5 inh | PP1 inh
COc1ccc(NC2C=CS(=O)(=O)C2)cc1 (stereo not given) | -13 | 10 | -1 | 3 | -2
CCOC(=O)c1sc2nc3c(SCC(=O)O)cc(C(=O)c4ccccc4O)cn3c(=O)c2c1C | 5 | 8 | 7 | 1 | 13
CNC(=S)N(CCc1c(C)[nH]c2ccc(Cl)cc12)Cc1cccnc1 | / | 97* | 6 | 2 | 0
N#C/C(=C/c1ccc([N+](=O)[O-])cc1)C(=O)Nc1ccccc1O | 0 | ? | -7 | 3 | 4
CCOC(=O)C1=C(C)NC(C)=C(C(=O)OCCNC(=O)c2cccnc2)C1c1cccc([N+](=O)[O-])c1 (stereo not given) | -1 | -16 | -3 | 3 | -3
CCOC(=O)c1[nH]c2ccc(C)cc2c1N=CN(CC)CC | 9 | 99* | -17 | 3 | 3
COc1cccc(/C=N/NC(=O)CSc2nnc(C)n2-c2ccccc2)c1O | 18 | 7 | 77* | 2 | 1
Cc1ccc2nc3c(c(Nc4cccc(O)c4)c2c1)CCC3 | -1 | 98* | 37 | 6 | 8
Fc1ccccc1-n1cc(-c2ccccc2)[nH]c1=S | -41 | 93* | -9 | 0 | -5
Cc1csc(NC(=O)CSc2nnnn2C)n1 | 64 | -4 | -9 | 3 | -5
O=C(COc1ccc2ccccc2c1)Nc1cccc2c1C(=O)NC2=O | 2 | -9 | 9 | 0 | -1
Cc1ccc(Nc2ccc(N)cc2S(=O)(=O)O)cc1 | 19 | 100* | -2 | 0 | 0
NC(=O)C1CCN(C(=O)N2c3ccccc3Sc3ccccc32)CC1 | -14 | 80* | 0 | 3 | 5
COc1ccc2c(c1)C(=NO)c1cc(OC)ccc1-2 | 1 | 96* | 14 | 4 | 2
COc1ccc(NC(=O)c2cc3ccc(O)cc3o/c2=N\O)cc1 | 13 | 23 | 75* | 6 | 3
Cc1sc2nc(CSCC(=O)N(C)CC(=O)Nc3ccc(F)cc3)[nH]c(=O)c2c1C | 10 | 99* | 5 | 1 | -3
O=C(Cc1cccc2ccccc12)NC(NC(=S)Nc1ccccc1Cl)C(Cl)(Cl)Cl (stereo not given) | 13 | / | 4 | 1 | 16*
O=C(O)c1ccc(NC(=S)Nc2ccccc2)cc1 | -2 | 99* | 27 | 2 | 0
CCCc1[nH][nH]c(=O)c1C(c1ccc(Cl)cc1)C(C#N)C#N (stereo not given) | 6 | 66 | 0 | -1 | -1
Cc1cccc(-n2cc(CN(C)Cc3nccn3C)c(-c3cccc(F)c3)n2)c1 | 14 | -11 | 103* | 6 | 6
O=C(Nc1ccc(Cl)c(Cl)c1)Nc1ccccc1C(=O)O | -1 | 98* | 26 | 6 | 8
O=C(CSc1nnc(-c2cnccn2)n1Cc1ccco1)c1ccccc1 | ? | 87* | -7 | 1 | -7
CC(=O)Nc1ccc(SC[C@H](Cc2ccccc2)N2CCN(CC(C)C)CCC2=O)cc1 | -12 | / | -6 | 2 | 0
O=[N+]([O-])c1ccccc1S(=O)(=O)Nc1cccc(S(=O)(=O)N2CCCC2)c1 | / | / | -8 | / | /
CCN1C(=O)C(C)S/C1=N\S(=O)(=O)c1ccc(F)cc1 (stereo not given) | 4 | / | 1 | 2 | 3
SMILES | Calb FLC | ALR inh | CSC inhib | PP5 inh | PP1 inh
COc1cc(OC)cc(-c2nnc(Nc3nc4c(F)cccc4s3)o2)c1 | 115* | -3 | -4 | -2 | -5
COc1ccccc1NC(=O)CSc1nnc(C2CCCCC2)o1 | -1 | 3 | 13 | -1 | -2
OCC(Cc1ccccc1)Nc1c2ccccc2nc2ccccc12 (stereo not given) | 1 | -5 | 3 | 1 | 2
CCN(CC)c1ccc(NC(=O)C2CCCN(S(=O)(=O)c3cnc[nH]3)C2)c(C)c1 (stereo not given) | 2 | 101* | -16 | -1 | -7
CCCOc1ccc(-c2nc(N3CCN(CC)CC3)c3ccccc3n2)cc1 | 9 | -6 | 88* | 4 | 8
CC(/C=C1\N=C(SCc2ccccc2Cl)SC1=O)=C\c1ccccc1 | -3 | 99* | 13 | 1 | 5
N#Cc1cc(Oc2ccccc2)c(-n2nnc3ccccc32)cc1C#N | -5 | / | -10 | 2 | 5
CN(C)c1ccc(/C=N/O)cc1 | -2 | 99* | -16 | 1 | -2
CC(NCc1ccc(N(C)C)cc1)C1CC2CCC1C2 (stereo not given) | 22 | 98* | 24 | -1 | -1
COc1ccc(Nc2ccc3c(c2)=NC2(CCCCC2)[N+]=3[O-])cc1 | 76 | -2 | 52 | 3 | 3
COc1ccccc1-c1n[nH]c(=S)n1-c1ccccc1 | 10 | 93* | 6 | 0 | 3
O=c1[nH]cc(S(=O)(=O)N2CCN(c3cccc(C(F)(F)F)c3)CC2)c(=O)[nH]1 | 1 | -16 | -7 | -2 | 16*
CCN(CC)CCCNC(=S)N(Cc1cccnc1)Cc1cc2cc(C)ccc2[nH]c1=O | -9 | -2 | -12 | -2 | 1
Cc1cccc(Cn2cccc2/C=C2/C(=N)N3C=CSC3=NC2=O)c1 | -1 | -2 | 11 | 2 | 8
Cc1ccc(S(=O)(=O)Nc2ccc(O)c3ncccc23)cc1 | 99* | 88* | 29 | 0 | 0
CS(=O)(=O)NN1C(=O)c2ccccc2NC1c1cccc(O)c1 (stereo not given) | -18 | 0 | -3 | 5 | 5
CCc1ccc(NC(=O)CCN2C(=O)c3cccnc3C2=O)cc1 | 15 | -2 | -8 | -1 | 1
O=c1c2ccccc2nc(-c2ccc(Cl)c(Cl)c2)n1O | 50 | 4 | 0 | 1 | -1
Cc1ccc(N(CC(=O)NCC(O)c2ccccc2)S(=O)(=O)c2ccc(C)cc2)cc1 (stereo not given) | -10 | 2 | -1 | 2 | 3
COc1cccc(CNCC(=O)Nc2ccc(N3CCOCC3)cc2)c1 | -12 | 99* | -4 | 2 | -3
O=C(Cn1c2ccc(F)cc2c2nc3n(c(=O)c21)CCS3)Nc1ccccc1C(F)(F)F | 1 | -5 | -4 | 2 | 8
Nc1ccc(Nc2ccccc2)c(S(=O)(=O)O)c1 | 9 | / | -9 | -1 | 1
CCOc1ccc(C2Nc3cccc4cccc(c34)N2)cc1OC | 21 | -18 | -15 | 1 | -3
O=C(c1ccc2c(c1)OCO2)N1CCC2(CC1)Oc1ccc(Cl)cc1C(=O)C21CC(c2cccnc2)=NO1 (stereo not given) | 84* | / | -8 | 2 | 2
O=C(/C(=C\c1ccccc1)c1nc2ccccc2[nH]1)c1ccc(Cl)cc1 | 18 | / | 79* | 4 | 4
